Screening results (PubChem)
Candida biofilm: clotrimazole potentiators killing Candida biofilms, primary screen, with clotrimazole, Alamar Blue; C. albicans biofilm + clotrimazole; AID 834, 2007; inhibition, % at 6 µM; hit rate 0.14% among 85,000;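 active means inhibition above 20%; inactive means inhibition below 20%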;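 further: preformed 24 hr biofilms exposed to compound for 48 hr; 0% = biofilm without compound and 100% = blank killed by clotrimazole plus chlorhexidine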
sEH activator: soluble epoxide hydrolase activators, primary screen, biochemical, human sEH; Bifunctional epoxide hydrolase 2 (Homo sapiens), P34913; purified human sEH enzymatic activity, activator screen; activation, % at 2 µM; hit rate 0.04% among 91,000; in the data active means activation above about 37%
Target sequence (P34913 whole entry, looked up): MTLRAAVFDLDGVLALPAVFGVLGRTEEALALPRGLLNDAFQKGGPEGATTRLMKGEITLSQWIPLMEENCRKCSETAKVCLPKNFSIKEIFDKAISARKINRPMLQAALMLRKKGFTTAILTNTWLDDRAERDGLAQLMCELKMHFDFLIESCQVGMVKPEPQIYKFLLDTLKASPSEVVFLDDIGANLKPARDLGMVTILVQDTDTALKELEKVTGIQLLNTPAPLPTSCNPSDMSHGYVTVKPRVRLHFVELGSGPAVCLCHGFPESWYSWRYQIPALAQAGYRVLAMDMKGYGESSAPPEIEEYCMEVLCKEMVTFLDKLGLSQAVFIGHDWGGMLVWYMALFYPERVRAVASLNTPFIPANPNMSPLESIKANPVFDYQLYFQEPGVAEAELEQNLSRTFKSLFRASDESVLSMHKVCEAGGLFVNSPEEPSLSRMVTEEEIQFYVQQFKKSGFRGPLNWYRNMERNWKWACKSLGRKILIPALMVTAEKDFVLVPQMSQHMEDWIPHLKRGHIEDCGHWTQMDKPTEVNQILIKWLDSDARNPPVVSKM
F-actin modifier: modifiers of F-actin cytoskeleton organization, primary screen, imaging, HUVEC, phalloidin staining, high-content imaging | inhibition, % at 2 µM | HUVEC TNFa F-actin phalloidin imaging | hit rate 0.18% among 91,000 | AID 836, 2007;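 active means inhibition above the batch mean plus 3 SD and confirmed as a hit by visual image inspection, cut at about 30% in these data, passing the limit was not always enough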
sEH inhibitor: soluble epoxide hydrolase inhibitors, primary screen, biochemical, human sEH; recombinant human sEH enzymatic activity assay; hit rate 0.34% among 91,000; Bifunctional epoxide hydrolase 2 (Homo sapiens), P34913; inhibition, % at 2 µM; in the data active means inhibition above about 80%
Measles CPE: compounds protecting cells from measles virus cytopathic effect, primary screen, measles RdRp inhibitor project, single point, MLSMR library, absorbance; Measles virus-infected cells, CPE protection; protection (pct of control), % at 4 µM; hit rate 1.5% among 140,000; in the data active means protection mostly above about 24%, no sharp cut-off; inactive means mostly below about 26%
Active calls of the source: *; / = not tested or not shown. In the library only some 1.9% were active in any assay of this set; here they are far more common.

SMILES	Candida biofilm	sEH activator	F-actin modifier	sEH inhibitor	Measles CPE
CCn1cnc2sc(C(=O)N(Cc3ccc(N(C)C)cc3)Cc3ccco3)c(C)c2c1=O	7	/	/	/	55*
CNc1ccc(Br)cc(C(=O)/C=C/c2ccc3c(c2)OCO3)c1=O	/	0	-21	-3	54*
CCOC(=O)C1Cc2c([nH]c3ccccc23)CN1 (stereo unspecified)	0	7	10	-6	42*
C=CCn1c(-c2ccc([N+](=O)[O-])cc2)n[nH]c1=S	/	/	/	/	38*
O=C(Nc1ccc(Br)cc1)c1cccn1-c1ncc(C(F)(F)F)cc1Cl	/	-18	36	20	13
Cc1nc2sc(C(c3cccc(F)c3)N3CCOCC3)c(O)n2n1 (stereo unspecified)	7	-8	20	8	6
CC(C)Cn1c(-c2ccc(C#N)cc2)nc2c1c(=O)[nH]c(=O)n2CC(C)C	2	-5	/	5	16
COC(=O)c1sccc1NC(=O)CN(C)NS(=O)(=O)c1ccc(F)cc1	/	-2	-11	3	13
O=C(CSc1ncc(-c2ccccc2)n1CC1CCCO1)N1CCCCC1 (stereo unspecified)	7	/	/	/	30
O=C(Nc1ccccc1)N1CCc2ccccc21	7	-16	0	15	31
CCC1SC2=NC(C)=C(C(=O)OCCOC)C(/C=C/c3ccccc3OC)N2C1=O (stereo unspecified)	-3	-5	-5	5	54*
CCC(=O)Nc1cccc(-c2cnc3ccccc3n2)c1	7	4	-4	-1	40*
COc1ccc(OCCC(=O)OCC(=O)Nc2cccc(Br)c2)cc1	/	/	/	/	41*
O=C1CC(N2CCOCC2)C(=O)N1CCc1ccccc1 (stereo unspecified)	9	-6	28	6	15
CCCCCCC1CCC(C(=O)NC(CCSC)C(=O)NC(C(=O)OC)C(C)C)CC1 (stereo unspecified)	37*	5	6	-8	3
COc1ccc([N+](=O)[O-])cc1NC(=S)NC(NC(=O)C(c1ccccc1)c1ccccc1)C(Cl)(Cl)Cl (stereo unspecified)	/	2	-21	1	77*
CC(=O)Nc1ccc2c(c1)nc(CCN1CCN(C)CC1)n2C	1	5	-4	-7	8
C/C(CC(=O)Nc1ccc(OCc2ccccc2)cc1)=N\NC(=O)C(=O)Nc1ccc(C)c(Cl)c1	/	-2	-34	5	10
CCCCCCCCNc1ncnc2ccccc12	6	-10	13	10	40
OC(COCc1cccs1)CN1CCN(c2cccc(Cl)c2)CC1 (stereo unspecified)	/	/	/	/	54*
COc1ccc(CN(CCO)CCO)cc1[N+](=O)[O-]	/	/	/	/	15
CC(C)CC(=O)NC(=S)N1CCN(c2ccc([N+](=O)[O-])cc2Cl)CC1	/	/	/	/	3
O=C(NC1CCCCC1)NC1CC2CCC(C1)N2C(=O)NC1CCCCC1 (stereo unspecified)	6	-71	1	71	25*
CC1(C)CC(=O)c2sc(NC(=O)c3ccc4ncsc4c3)nc2C1	7	3	-24	-5	3
Cc1c(C(=O)NN)nc2ccccn12	/	/	/	/	14
SMILES	Candida biofilm	sEH activator	F-actin modifier	sEH inhibitor	Measles CPE
Cc1nc(CCNC(=O)Cc2ccc(Cl)cc2)cs1	3	7	9	-8	39*
CCCCNC1C(CC)C(CCC)C(C#N)(C#N)C1(C#N)C#N (stereo unspecified)	5	44*	5	-48	23
CCN(CC)S(=O)(=O)c1ccc(Cl)c(C(=O)Oc2cccnc2)c1	-2	-10	-49	10	10
COc1ccc(-c2cnnn2-c2ccc(NC(=O)c3ccc(S(=O)(=O)N4CCCCC4)cc3)cc2)cc1	/	/	/	/	3
CCC(=O)NNc1ncnc2ccccc12	/	/	/	/	92*
COC(=O)C1C(=O)c2c([nH]c(C(=O)OC3CCCCC3)c2C)CC1C (stereo unspecified)	13	/	/	/	33*
CCc1cc(C(=O)OC)c(NC(=O)C2CC(=O)NN2Cc2ccccc2)s1 (stereo unspecified)	/	2	-5	0	23*
CN(c1ccc(C(=O)NCc2ccco2)cc1)S(C)(=O)=O	3	0	12	-1	32
C=CCN(CCNP(=O)(OCC)OCC)CP(=O)(OCC)OCC	3	/	20	/	2
C[C@@H](C(=O)Nc1ccc2ccccc2c1)[C@H]1C[C@]1(C)[C@H](NC(=O)OCc1ccccc1)c1ccccc1	/	/	/	/	38*
COc1ccc(CCNS(=O)(=O)c2ccc3c(c2)CC(C)N3C(C)=O)cc1OC (stereo unspecified)	8	/	7	/	38*
